Assay results taken from PubChem BioAssay AID1851 (National Center for Advancing Translational Sciences (NCATS), 2009).
Screen size: about 16,000 compounds; about 5,800 (36%) were called active. Not shown: some 23% with an inconclusive outcome. The list shows a part of the results. Values without a mark were called inactive. Calls come from the whole dose curve; as a rule, active = well fitted curve in the direction sought with a large enough effect; inconclusive = small, poorly fitted or top-dose-only effect, or effect the other way; inactive = no such curve, though single readings can be large or run the other way.

target: Cytochrome P450 2C19 (Homo sapiens) (UniProt P33261); assay: Cytochrome panel assay with activity outcomes; settings: recombinant CYP, pro-luciferin dealkylation, luminescence, p450-cyp2c19; series mostly up to 57.1 µM; activity, negative = inhibition: at the top concentration
Sequence (P33261 whole entry, looked up): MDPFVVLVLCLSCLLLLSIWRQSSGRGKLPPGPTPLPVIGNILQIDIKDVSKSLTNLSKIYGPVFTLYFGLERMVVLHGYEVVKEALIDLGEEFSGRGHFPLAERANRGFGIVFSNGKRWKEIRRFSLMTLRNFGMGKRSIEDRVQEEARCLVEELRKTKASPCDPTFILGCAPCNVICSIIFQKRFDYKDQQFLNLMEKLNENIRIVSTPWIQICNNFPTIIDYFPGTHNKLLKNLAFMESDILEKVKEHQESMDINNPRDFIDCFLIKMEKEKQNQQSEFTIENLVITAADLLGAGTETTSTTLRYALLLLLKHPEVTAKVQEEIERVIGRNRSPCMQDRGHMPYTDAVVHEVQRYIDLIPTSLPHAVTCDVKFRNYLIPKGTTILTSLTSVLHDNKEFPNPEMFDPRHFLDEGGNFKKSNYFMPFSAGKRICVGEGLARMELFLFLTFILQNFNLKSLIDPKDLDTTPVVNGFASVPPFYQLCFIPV
% is set by controls: 0 for no effect and ±100 for the full control effect.

Row | SMILES | AC50 | activity, negative = inhibition
1 | Cc1cc(SCC(=O)c2ccccc2)nc(SCC(=O)c2ccccc2)n1 | 2 µM (active) | 
2 | NS(=O)(=O)c1cc2c(cc1Cl)NC(CSCc1ccccc1)=NS2(=O)=O |  | 3.64% [at 25.6 µM]
3 | COc1ccc(S(=O)(=O)N2CC3CCCN3c3ccc(C(F)(F)F)cc32)cc1 (stereo not given) | 0.562 µM (active) | 
4 | CCNc1ncc2nc(-c3cn(C)c4ccccc34)c(=O)n(Cc3cccc(OC)c3)c2n1 |  | -30.7%
5 | O=c1[nH]c(SCc2c(Cl)c(Cl)c(Cl)c(Cl)c2Cl)nc(=S)[nH]1 |  | -28.6% [at 11.4 µM]
6 | NCC(=O)Nc1ccc(Cl)cc1C(=O)c1ccc[nH]1 |  | -10.9% [at 11.4 µM]
7 | O=C(O)Cc1ccc(NC(=O)C2CCCCC2C(=O)O)cc1 (stereo not given) |  | -12.8%
8 | O=Nc1ccc(NOC(=O)c2ccc(Br)cc2)cc1 |  | -12.5%
9 | O=C(Cc1cccc2ccccc12)N/N=C/c1ccc(Sc2nc3ccccc3s2)o1 | 0.891 µM (active) | 
10 | CCC/C=C(\CCC)C(NC(=O)c1cccs1)c1ccc(C(=O)OC)cc1 (stereo not given) | 0.794 µM (active) | 
11 | C[C@]1(c2ccccc2)O[C@@H]2C[C@@H]3[C@@H]4CCC5=CC(=O)C=C[C@@]5(C)[C@]4(F)[C@H](O)C[C@]3(C)[C@@]2(C(=O)CO)O1 |  | -7.02% [at 11.4 µM]
12 | O=C(NCC(c1cccnc1)N1CCOCC1)Nc1ccccc1 (stereo not given) | 17.8 µM (active) | 
13 | C[C@@H]1/C=C\CC(=O)OC[C@H](C)C(=O)N2CCC[C@@H]2C(=O)OC1 |  | 72.6% [at 11.4 µM]
14 | c1ccc2sc(NC3=NCN(C4CCCCCC4)CN3)nc2c1 | 1.12 µM (active) | 
15 | OC[C@@H]1NC[C@@H](O)[C@H]1O |  | 22.6%
16 | COc1ccc(NC(=O)N2CC[C@@]3(CCCN(C(=O)c4cccc(F)c4)C3)C2)cc1 |  | 14.1%
17 | C[C@@]1(CCOCc2ccccc2)NC(=O)NC1=O |  | 0.432% [at 11.4 µM]
18 | COc1cc(C(=O)Nc2cc(C(F)(F)F)ccc2Cl)cc(OC)c1OC | 22.4 µM (active) | 
19 | O=c1c2ccccc2nnn1CSc1nnc(COc2ccc(Cl)cc2)n1Cc1ccco1 | 14.1 µM (active) | 
20 | CC(C)c1cc(CN(C)C)c(O)c(C(C)(C)C)c1 |  | -2.3% [at 11.4 µM]
21 | c1ccc2c(c1)C(=Nc1ccc(N=C3c4ccccc4-c4ccccc43)cc1)c1ccccc1-2 |  | -36.8% [at 11.4 µM]
22 | Cn1ncc(C#N)c1/N=C/N1CCCCCC1 | 14.1 µM (active) | 

Row | SMILES | AC50 | activity, negative = inhibition
23 | O=C(O)c1cc(N=Nc2ccc([N+](=O)[O-])cc2)ccc1O |  | -3.05% [at 11.4 µM]
24 | CCNC(=O)c1ccc(-n2nc(C(F)(F)F)c3c2CCCC3)cc1 | 5.62 µM (active) | 
25 | COCCn1c(=O)c(-c2cccc(Cl)c2)nc2cncnc21 |  | -24.7%
26 | COc1ccc(C(=O)NC(CO)c2nnc(SCc3ccc(Cl)c(Cl)c3)n2C)cc1 (stereo not given) | 15.8 µM (active) | 
27 | CC(=O)/C(=N\N=C(N)N)c1ccccc1 |  | 102% [at 11.4 µM]
28 | O=c1[nH]c2ccccc2c2ccccc12 |  | -30.4%
29 | COC(=O)c1ccccc1NC(=O)c1ccc(COc2ccc(C)c(C)c2)o1 | 2 µM (active) | 
30 | O=S(=O)(c1ccccc1)N1CCC2(CCN(c3ncccn3)CC2)CC1 |  | 32.2%
31 | O=S(=O)(N/N=C\C=C\c1ccccc1)c1ccc(Br)cc1 | 2 µM (active) | 
32 | O=c1cc(O)cc(/C=C\c2ccc(O)c(O)c2)o1 |  | -24.2%
33 | COCCn1c(=O)c(-c2cccs2)nc2cnc(Oc3ccccc3)nc21 | 10 µM (active) | 
34 | CCCn1c(N)c(C(=O)CSc2nc(C)cs2)c(=O)n(C)c1=O | 10 µM (active) | 
35 | COC(=O)[C@@]1(Cc2ccccc2)[C@H]2c3cc(C(=O)N4CCCC4)[nH]c3C[C@H]2CN1C(=O)c1ccccc1 | 0.501 µM (active) | 
36 | c1ccc(CSCCc2ccncc2)cc1 | 0.1 µM (active) | 
37 | CN1CCN(c2ncc3nc(-c4cc(F)cc(F)c4)c(=O)n(CCc4ccccc4)c3n2)CC1 |  | -7.74%
38 | COc1ccc(C(=O)N2CCC3(CC2)CCN(c2ccncc2)CC3)cc1 |  | 5.92%
39 | CN(C)c1ccc(-c2nc(-n3ccnc3)c3ccccc3n2)cc1 | 2.51 µM (active) | 
40 | O=C(O)c1ccc(C(=O)c2ccccc2)c(C(=O)O)c1 |  | 33.3% [at 11.4 µM]
41 | O=C(O)c1cc([N+](=O)[O-])ccc1NCCCc1ccccc1 |  | -3.04%
42 | CN(C)c1ncc2nc(-c3cccc(C#N)c3)c(=O)n(C[C@H]3CCCO3)c2n1 |  | 18.9%
43 | Cc1noc(C)c1C(=O)N1CCC2(CCCN(Cc3ccc(C#N)cc3)C2)CC1 |  | -20.6%
44 | O[C@H](CN1CCN(c2cccc(Cl)c2)CC1)C(c1ccccc1)c1ccccc1 |  | -35.5%

Row | SMILES | AC50 | activity, negative = inhibition
45 | O=C(NCCc1c[nH]c2ccccc12)[C@H]1C[C@@H]1[C@H](NP(=O)(c1ccccc1)c1ccccc1)c1ccccc1 | 1.26 µM (active) | 
46 | C[C@@H](N)[C@@H](C)Cc1ccccc1 |  | -14.2% [at 11.4 µM]
47 | CNCCNS(=O)(=O)c1cccc2cnccc12 | inactive | 
48 | Cc1c(NC(=O)CSc2nnnn2C)c(=O)n(-c2ccccc2)n1C |  | -10.8%
49 | C=C(C)c1cccc(C(C)(C)NC(=O)Nc2cc(C)ccc2OC)c1 | 3.98 µM (active) | 
50 | CSC(=NC#N)N1CCN(c2ccc(Cl)cc2)CC1 | 0.708 µM (active) | 
51 | COc1ccccc1N1CCN(CCCCNS(=O)(=O)c2cccc3c(N(C)C)cccc23)CC1 | 0.501 µM (active) | 
52 | O=C(NCCN1CCCCC1)c1ccc(I)cc1 |  | -38.6%
53 | Cc1nc2cnc(N3CCOCC3)nc2n(CCC#N)c1=O |  | -4.01%
54 | CCCCN(C(=S)Nc1ccccc1)C1CCS(=O)(=O)C1 (stereo not given) |  | -28.8%
55 | CN(C)Cc1ccccc1-c1ccc2ncnc(N(C)C)c2c1 |  | -8.91%
56 | Cc1ccc(COc2coc(CO)cc2=O)cc1 | 14.1 µM (active) | 
57 | Cc1ccc(OC(=O)c2ccc(N3CCOCC3)c([N+](=O)[O-])c2)cc1 | 20 µM (active) | 
58 | Cc1ccc(C)c(N2CCN(C(=O)c3ccc4nc(-c5ccco5)c(-c5ccco5)nc4c3)CC2)c1 | 8.91 µM (active) | 
59 | CCOC(=O)N1CCN(C(=O)C(CC)n2nc(C)c3sc4ccccc4c3c2=O)CC1 (stereo not given) | 20 µM (active) | 
60 | COc1cc(Br)c(C(C)NC(=O)c2cccc(Br)c2)cc1OC (stereo not given) | 2.24 µM (active) | 
61 | Clc1ccc2[nH]cc(-c3nnnn3-c3ccccc3)c2c1 | 1.12 µM (active) | 
62 | CCN(CC)CCNC(=O)C(C)c1nn(C)c(=O)c2ccccc12 (stereo not given) |  | -28%
63 | COc1cccc(Nc2ncc3nc(CCc4ccccc4)c(=O)n(CCC#N)c3n2)c1 |  | 10.6%
64 | COc1cccc(NC(=O)COC(=O)c2c3c(nc4ccccc24)CCC(C)C3)c1 (stereo not given) | 3.98 µM (active) | 
65 | CC(C)CN1CCC2(CC1)CCN(C(=O)c1cccc(F)c1)CC2 |  | -11.2%
